Data published in PubChem BioAssay (NCI).
Compounds without any hit were thinned out: in the full panel of roughly 83,000, 20% have a hit.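 Results are percent growth after 48 hours of single-concentration exposure. 100 means growth as in untreated cells, lower positive values show inhibition; negative values down to -100 show cell death.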 A number with no mark means an inactive call. Calls of active or inactive are those of the source. Rule for the calls: active = growth percent below 10; inactive = the rest.

Experiments:
Experiment in all cases: NCI-60 one-dose screen, 48 h (100 = growth as untreated, 0 = no growth, -100 = all killed)
Settings in all cases: 10 µM unless noted
NCI-H23 lung = tested on: NCI-H23 lung
NCI-H226 lung = tested on: NCI-H226 lung
HOP-62 NSCLC = tested on: HOP-62 NSCLC
NCI-H460 lung = tested on: NCI-H460 lung
HOP-92 NSCLC = tested on: HOP-92 NSCLC
NCI-H522 lung = tested on: NCI-H522 lung
A549/ATCC NSCLC = tested on: A549/ATCC NSCLC
786-0 renal = tested on: 786-0 renal
COLO 205 colon = tested on: COLO 205 colon

SMILES	growth (NCI-H23 lung)	growth (NCI-H226 lung)	growth (HOP-62 NSCLC)	growth (NCI-H460 lung)	growth (HOP-92 NSCLC)	growth (NCI-H522 lung)	growth (A549/ATCC NSCLC)	growth (786-0 renal)	growth (COLO 205 colon)
OCCOCC(F)(F)F	104%	105%	111%	108%	94.9%	110%	113%	113%	112%
Nc1ncnc2c1ccn2-c1cccc(NC(=O)c2cccc(C(F)(F)F)c2)c1	90.6%	70.2%	91.7%	45.8%	-1.72% (active)	56.2%	50.7%	101%	75.7%
C=C(C)[C@@H]1C/C=C(\COC(=O)[C@H](OC(C)=O)C(NC(=O)c2ccccc2)c2ccccc2)CC[C@H]2O[C@]2(C)CC/C=C(\C)CC1 (some centres undefined)	73.7% [5 µM]	81% [5 µM]	75.3% [5 µM]	64.2% [5 µM]	13.3% [5 µM]	57.3% [5 µM]	73.1% [5 µM]	65.7% [5 µM]	92% [5 µM]
CCOc1ccc(-n2c(-c3cc(OC)c(OC)c(OC)c3)nnc2-c2ccc(OC)cc2N)cc1	76.4%	80.1%	78.3%	42.3%	73.1%	52.6%	54.9%	89.5%	51%
C=C1c2c(Cl)ccc(O)c2C(O)=C2C(=O)[C@]3(O)C(O)=C(C(N)=O)C(=O)[C@@H](N(C)C)[C@@H]3[C@@H](O)[C@H]12	8.01% (active)	42.7%	9.39% (active)	4.63% (active)	-37.3% (active)	11.6%	9.74% (active)	8.22% (active)	22.5%
O=C(Cn1c2ccccc2c2ccncc21)N/N=C/c1cc(O)c(O)c(O)c1	103%	105%	104%	101%	111%	84.5%	101%	105%	110%
COc1ccc(-c2nnc(SCC(=O)Nc3ccc(C(=O)/C=C/c4ccc(OC)c(OC)c4)cc3)o2)cc1	91.9%	86.2%	73.6%	95.1%	81.3%	68.4%	77.7%	106%	102%
O=C(COc1ccc(Cl)cc1Cl)N1N=C(c2ccc(Cl)cc2Cl)CC1(O)c1cc(F)c(Cl)cc1Cl (centres undefined)	98.7%	149%	105%	107%	84.5%	95%	107%	101%	95.4%
CCCN1C(=O)CSC1=Nc1ccc2cc3ccc(N=C4SCC(=O)N4CCC)cc3nc2c1	35.8%	32.2%	47.6%	36.8%	57.1%	31.4%	41.4%	8.44% (active)	36.8%
CCOC(=O)C1CN(Cc2ccccc2)C(=O)C1=O (centres undefined)	105%	93.3%	98.8%	106%	84.3%	98.6%	112%	105%	93.6%
OC[C@@H](O)C(O[C@@H]1O[C@H](CO)[C@H](O)[C@H](O)[C@H]1O)[C@H](O)[C@@H](O)CO (some centres undefined)	98.3%	103%	96.7%	108%	82.1%	95.7%	110%	106%	110%
CCc1cccc(-c2ccccc2)c1	107%	109%	101%	108%	92.9%	106%	104%	98.8%	105%
O=C(O)c1ccc2nc(-c3ccc(OCCCCCOc4ccc(-c5nc6ccc(C(=O)O)cc6[nH]5)cc4)cc3)[nH]c2c1	46%	63.4%	91.9%	109%	100%	92.8%	81.7%	-20.8% (active)	8.79% (active)
CCNc1ncnc2n[nH]nc12	96.9%	90.8%	95.7%	103%	83.1%	93.2%	91.1%	96.1%	105%
Cl[C@@H]1CCO[C@H](c2cc3ccccc3c3ccccc23)C1	95.5%	89.8%	98.8%	99%	89.1%	82.6%	93.6%	88.7%	104%
O=S(c1ccccc1)c1ccc2nnnn2n1 (centres undefined)	100%	103%	108%	103%	101%	-17.6% (active)	99.9%	104%	98%
Cc1nccc2c3ccc(OCc4cn(Cc5ccc(Br)cc5)nn4)cc3n(CCCc3ccccc3)c12	82.5%	88.9%	62%	89.5%	77.9%	59.4%	82.6%	67%	92.4%
CCCc1nn2c(CCC(=O)c3nc4ccc([N+](=O)[O-])cc4[nH]3)nnc2s1	94.4%	102%	106%	104%	114%	104%	99.9%	108%	112%
C[C@H]1C=C(C[C@@H](O)CCCCCCCCCC[C@@H](O)[C@H]2CCC(=O)O2)C(=O)O1	95.5%	96.5%	109%	113%	68%	73.3%	110%	96.8%	–
O=C(N/N=C1\SCC(=O)N1c1ccccc1)c1cc(-c2cc3ccccc3o2)nn1-c1ccccc1	44.8%	118%	101%	121%	50.9%	106%	110%	102%	132%
N#Cc1c(N)nc2c(c1N)C(c1ccc(Cl)cc1)C1=C(CCCC1=O)N2c1sc2c(c1C#N)CCCC2 (centres undefined)	91.2%	89.2%	80%	97.3%	62%	84.3%	90.1%	80.1%	96.2%
S=c1[nH]nc(Cn2c3ccccc3c3ccncc32)o1	107%	107%	95.1%	100%	109%	91.3%	90.7%	99.2%	104%
Cc1c(NC(=O)c2sc3nc4c(cc3c2N)CN(Cc2ccccc2)CC4)cccc1C(F)(F)F	72.7%	65.7%	35.9%	18.7%	77.1%	10.4%	53.7%	84.4%	–
CC(CCC(=O)O)[C@H]1CCC2C3C(=O)C[C@@H]4CC(=O)CC[C@]4(C)C3CC(=O)[C@@]21C (some centres undefined)	101%	103%	112%	107%	96.2%	117%	98.7%	106%	119%
CCc1cccc(C)c1NC(=O)c1sc2nc3c(cc2c1N)CCCCC3	45.3%	50.7%	36.9%	13.3%	72.2%	-9.98% (active)	32.9%	44.8%	7.73% (active)
O=C(Nc1cccc(-n2ccc3c(NC(=O)c4ccccc4)ncnc32)c1)Nc1ccc(Cl)c(C(F)(F)F)c1	31.9%	55.1%	56.8%	14.4%	29.2%	11.8%	28.3%	53.2%	20.9%
COc1ccc(C2CC(c3cc(Cl)c(C)cc3OC)=NN2c2ccc(S(N)(=O)=O)cc2)cc1OC (centres undefined)	75.8%	81.3%	87.8%	89.8%	101%	74.3%	73.2%	92.3%	101%
COc1ccc2c(c1)nnn1c3ncccc3c(N=O)c21	-23.8% (active)	-57.7% (active)	-41.7% (active)	-70% (active)	-49.2% (active)	-85.7% (active)	6.65% (active)	-63.1% (active)	-61% (active)
CCOc1ccccc1C(=O)N1CCN(c2cc(Cl)cc(Cl)c2)CC1	24.3%	65.6%	27.1%	5.68% (active)	18.2%	-6.41% (active)	19.3%	14.5%	-65.9% (active)
